Reference: the supplement of paper PMC10811239

Columns and labels:
Test in all cases: bioluminescence (viable cell) signal fold change after vs before treatment, normalised to DMSO (ratio); higher = more tumour cell growth / less inhibition
Conditions in all cases: 10 µM; treatment time 6 days
[1] = system: LEGO organoid PT (PTEN-/-; TP53-/-)
Experimental: (§1)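 Luc2-labelled iPSC-derived glioblastoma-like organoids (LEGOs, genotypes PT = PTEN-/-;TP53-/-, PTCC = plus CDKN2A/B-/-, PTN = plus NF1-/-) were treated with 10 uM drug for 6 days (applied every other day) at 37 C. Bioluminescence imaging was done before treatment and 2 days after the last dose. BLI signals were normalised to the DMSO control on the same day and then to the pre-treatment signal (N=3).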

[2] = system: LEGO organoid PTCC (PTEN-/-; TP53-/-; CDKN2A-/-; CDKN2B-/-)
Experimental: as §1

[3] = system: LEGO organoid PTN (PTEN-/-; TP53-/-; NF1-/-)
Experimental: as §1

Row | Compound | bioluminescence [1] | bioluminescence [2] | bioluminescence [3]
1 | CCN1CCN(C(=O)N[C@@H](C(=O)N[C@@H]2C(=O)N3[C@@H]2SC(C)(C)[C@@H]3C(=O)[O-])c2ccccc2)C(=O)C1=O.[Na+] [Piperacillin sodium salt] | 1.08 | 1.11 | 0.935
2 | NS(=O)(=O)c1cc2c(cc1Cl)N=CNS2(=O)=O [Chlorothiazide] | – | 1.63 | 1.33
3 | COc1cc(C(=O)NCc2ccc(OCCN(C)C)cc2)cc(OC)c1OC.Cl [Trimethobenzamide hydrochloride] | 1.11 | 0.906 | 0.646
